In PubChem BioAssay (NCI):
The panel holds about 79,000 compounds, 15% with a hit somewhere; the sample as a whole holds those more often. No stated cut-off is given here; in the data, active means growth inhibition above about 70%; inactive means the rest.

Legend:
[1] = NCI Yeast Anticancer Drug Screen. Data for the rad50 strain (AID 155);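 further: 0% = growth of vehicle-only cultures of the same strain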; settings: S. cerevisiae rad50 strain growth inhibition; at 50.0 µM; hits give high values
Outline: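 DNA repair mutant yeast, compound exposure, growth read-out; inhibition is taken relative to vehicle.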

[2] = NCI Yeast Anticancer Drug Screen. Data for the mec2-1 strain (AID 157); settings: S. cerevisiae mec2-1 strain, at 50.0 µM, hits give high values
Outline: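 Strain: mec2-1 (DNA repair/cell cycle alteration). Compound exposure, then growth measured; inhibition expressed relative to vehicle.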

[3] = NCI Yeast Anticancer Drug Screen. Data for the sgs1 mgt1 strain (AID 161);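 further: 0% = growth of cultures given vehicle only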; settings: S. cerevisiae sgs1 mgt1 strain, at 50.0 µM, hits give high values
Outline: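 Genetically altered yeast, compound exposure, growth inhibition relative to vehicle.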

[4] = NCI Yeast Anticancer Drug Screen. Data for the cln2 rad14 strain (AID 165);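 further: 0% = growth equal to vehicle treated cultures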; settings: S. cerevisiae cln2 rad14 strain, at 50.0 µM, hits give high values
Outline: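 Compounds are applied to the cln2 rad14 yeast strain, and growth is then compared with that of vehicle-treated cultures to give inhibition.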

[5] = NCI Yeast Anticancer Drug Screen. Data for the bub3 strain (AID 167); settings: S. cerevisiae bub3 mutant strain, at 50.0 µM, hits give high values
Outline: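 In this screen, a yeast mutant lacking normal mitotic checkpoint function is challenged with compound. Relative growth versus vehicle gives the inhibition value.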

[6] = NCI Yeast Anticancer Drug Screen. Data for the mlh1 rad18 strain (AID 175); settings: S. cerevisiae mlh1 rad18 strain growth inhibition; at 50.0 µM; hits give high values
Outline: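 Read-out is yeast growth inhibition, calculated against vehicle-only controls. The compound was applied to a strain engineered with DNA damage repair alterations.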

Measured: growth inhibition

C1CCC(C2CCC(C3CCCCC3)CC2)CC1 (stereo not given)
inactive: [1] -14.1% | [2] -8.75% | [3] -9.55% | [4] -45.6% | [5] 6.35% | [6] 6.15%

COc1c(C)c2nc3ccccc3[nH]c2c2c(=O)ccnc12
inactive: [1] -3.8% | [2] -29.6% | [3] -12.4% | [4] 14.8% | [5] -21.9% | [6] 46.1%

COC1CCC2(C)C3CCC4C(=CCC5C(C)(C)C(O)CCC45C)CC3(C)CCC2C1(C)C (stereo not given)
inactive: [1] -8.45% | [2] -12.3% | [3] -31.3% | [4] -25.4% | [5] 1.2% | [6] -12.7%

N#Cc1ccc(OCc2nc(N)nc(N)c2-c2ccc(Cl)cc2)cc1
inactive: [1] -4.4% | [2] 5.35% | [3] -16.4% | [4] -10% | [5] 20.8% | [6] 14.8%

CC(C)(C)OC(=O)NC(CCC(=O)OCc1ccccc1)C(=O)NCCCO (stereo not given)
inactive: [1] -11.8% | [2] -35.3% | [3] 8.4% | [4] -9.35% | [5] -15.7% | [6] 9.8%

CC1=NN(c2ccccc2)C(=O)/C1=C1\SC(c2ccccc2)(c2ccccc2)c2ccccc21
inactive: [1] -29.4% | [2] 0.9% | [3] 1.8% | [4] 7.95% | [5] 23.2% | [6] -30.4%

CCN(CC)C1=CC(=O)C(N(CC)CC)=CC1=O
inactive: [1] 1.25% | [2] 0.15% | [3] -7% | [4] -4.5% | [5] 13.1% | [6] 2.35%

CC(O)(CCCCCl)c1nc2ccccc2s1 (stereo not given)
inactive: [1] 20.9% | [2] -8.05% | [3] 25.4% | [4] -0.8% | [5] 11.9% | [6] 17.1%

CC1=CC[C@](C)(O)[C@@]2(C)CC[C@H]3C(=C(C)C)C(=O)C[C@]3(C)C[C@H]12
inactive: [1] 9% | [2] 1.3% | [3] 19.9% | [4] 33.4% | [5] 10.2% | [6] 17.5%

CCC(c1ccc(OCC(=O)N2CC2)cc1)C(CC)c1ccc(OCC(=O)N2CC2)cc1 (stereo not given)
inactive: [1] 11.8% | [2] 10.3% | [3] 13.5% | [4] 17.8% | [5] -0.35% | [6] 1.75%

CC(C)OCC(O)CNCCN (stereo not given)
inactive: [1] -30.8% | [2] -20.9% | [3] -7.9% | [4] -2.5% | [5] -21% | [6] -0.75%

Cc1ccc2c(CC(=O)O)cc(=O)oc2c1
inactive: [1] 7.35% | [2] -6.35% | [3] -7.95% | [4] 0.9% | [5] -0.3% | [6] -9.35%

NCCCN(CCCCN(CCCN)C(=O)OCc1ccccc1)C(=O)OCc1ccccc1
inactive: [1] 6.85% | [2] -13.1% | [3] -18.9% | [4] 8.55% | [5] 1.2% | [6] -55.9%

COC(=O)C1(CC(=O)C2CC2)NC(=S)NC(=O)C1C#N (stereo not given)
inactive: [1] 13.2% | [2] -10.2% | [3] -12.3% | [4] -8.6% | [5] -21.4% | [6] 5.2%

COC(=O)C(=O)c1c(C(=O)OC)nc2[nH]n(-c3ccccc3)c(=O)c2c1Cc1ccccc1
inactive: [1] -5.85% | [2] 1.05% | [3] 1.6% | [4] -45.9% | [5] -37.5% | [6] 8.25%

Cc1ccc(S(=O)(=O)c2ccc(C)cc2C(=O)O)cc1
inactive: [1] -8.6% | [2] -19.3% | [3] -1.4% | [4] -9.8% | [5] -30.2% | [6] -22.4%

CCCCCCCCC(=O)c1c(OC)oc(C=O)cc1=O
inactive: [1] -0.5% | [2] -22.8% | [3] 31.8% | [4] 26.2% | [5] -19.6% | [6] 4%

N#Cc1c(C(F)(F)F)cc(-c2cccs2)nc1SC(C(=O)Nc1c(F)cccc1F)c1ccccc1 (stereo not given)
inactive: [1] 15.8% | [2] -19.6% | [3] 23% | [4] 20.2% | [5] 15% | [6] 25.9%

Brc1ccc(-c2ccc(-c3ccc(Br)cc3)s2)cc1
inactive: [1] 30.4% | [2] 13.8% | [3] 36.5% | [4] 19.8% | [5] -1.55% | [6] 4%

O=C(NC1CC/C=C(/c2ccccc2)CC(Cl)C1)c1ccccc1 (stereo not given)
inactive: [1] 7.85% | [2] 4.9% | [3] -8.9% | [4] -3.5% | [5] 6.6% | [6] -0.25%
